In PubChem BioAssay AID1159580 (chemical genetic matrix, 2015):
Several values for one entry are separate records, joined by “and”; a condition that tells them apart may be missing. Identical values can stand only once. Among all 5,500 compounds or so, about 2,000 (36%) were called active. Another 18% or so got no clear call; they are omitted. The list shows a part of the results. A number with no mark means an inactive call. No stated cut-off is given here; in the data, active means normalized growth mostly below about 0.91 (no sharp cut-off); inconclusive means no clear call, values can overlap the other calls; inactive means mostly above about 0.92.

Assay: chemical genetic growth profiling, strain panel (AID 1159580);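 further: tested at 20 µM; growth read once vehicle control cultures reached saturation at 30 °C; 1 = growth at the plate median or of vehicle wells; lower values mean less growth of the strain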
Settings: S. cerevisiae deletion strains, growth OD

## Cc1onc(-c2ccccc2)c1C(=O)NC1C(=O)N2[C@@H]1SC(C)(C)[C@@H]2C(=O)O (some centres not stated)
Locus YAL013W, strain DEP1, active compounds read low
  normalized growth: 1.01
Locus YAL021C, strain ccr4, active compounds read low
  normalized growth: 1.02
Locus YAL026C, strain drs2, active compounds read low
  normalized growth: 1.01
Locus YAL030W, strain snc1, active compounds read low
  normalized growth: 1.02
Locus YBL061C, strain skt5, active compounds read low
  normalized growth: 1.02
Locus YBR009C, strain hhf1, active compounds read low
  normalized growth: 1.02
Locus YBR021W, strain FUR4, active compounds read low
  normalized growth: 0.99
Locus YBR023C, strain chs3, active compounds read low
  normalized growth: 1.02
Locus YBR171W, strain sec66, active compounds read low
  normalized growth: 1.02
Locus YBR229C, strain ROT2, active compounds read low
  normalized growth: 1
Locus YBR231C, strain swc5, active compounds read low
  normalized growth: 1.01
Locus YBR279W, strain paf1, active compounds read low
  normalized growth: 1.01
Locus YCL011C, strain gbp2, active compounds read low
  normalized growth: 1.03
Locus YCL016C, strain dcc1, active compounds read low
  normalized growth: 1.06
Locus YCL029C, strain bik1, active compounds read low
  normalized growth: 1.02
Locus YCL061C, strain MRC1, active compounds read low
  normalized growth: 1.02
Locus YCL069W, strain vba3, active compounds read low
  normalized growth: 1.02
Locus YCR088W, strain abp1, active compounds read low
  normalized growth: 1.02
Locus YDL005C, strain med2, active compounds read low
  normalized growth: 1.01
Locus YDL035C, strain GPR1, active compounds read low
  normalized growth: 1
Locus YDL040C, strain nat1, active compounds read low
  normalized growth: 1.01
Locus YDL074C, strain BRE1, active compounds read low
  normalized growth: 1.03
Locus YDL101C, strain DUN1, active compounds read low
  normalized growth: 1.02
Locus YDL134C, strain PPH21, active compounds read low
  normalized growth: 1
Locus YDL185W, strain tfp1, active compounds read low
  normalized growth: 1.01
Locus YDL192W, strain arf1, active compounds read low
  normalized growth: 1.01
Locus YDR001C, strain nth1, active compounds read low
  normalized growth: 1.01
Locus YDR069C, strain doa4, active compounds read low
  normalized growth: 1.01
Locus YDR101C, strain arx1, active compounds read low
  normalized growth: 1.01
Locus YDR137W, strain rgp1, active compounds read low
  normalized growth: 1.04
Locus YDR150W, strain NUM1, active compounds read low
  normalized growth: 1.01
Locus YDR159W, strain sac3, active compounds read low
  normalized growth: 1
Locus YDR162C, strain NBP2, active compounds read low
  normalized growth: 1.01
Locus YDR195W, strain ref2
  normalized growth: 0.996
Locus YDR297W, strain sur2, active compounds read low
  normalized growth: 1.01
Locus YDR318W, strain mcm21, active compounds read low
  normalized growth: 1.01
Locus YDR334W, strain swr1, active compounds read low
  normalized growth: 1.02
Locus YDR335W, strain msn5, active compounds read low
  normalized growth: 1.02
Locus YDR388W, active compounds read low
  normalized growth: 1.01
Locus YDR392W, strain spt3, active compounds read low
  normalized growth: 0.959
Locus YDR502C, strain sam2, active compounds read low
  normalized growth: 1.01
Locus YEL003W, strain gim4, active compounds read low
  normalized growth: 0.988
Locus YEL037C, strain rad23, active compounds read low
  normalized growth: 1.01
Locus YEL061C, strain CIN8 (second series), active compounds read low
  normalized growth: 1
Locus YEL061C, strain CIN8, active compounds read low
  normalized growth: 1.01
Locus YER015W, strain faa2, active compounds read low
  normalized growth: 1.01
Locus YER016W, strain bim1, active compounds read low
  normalized growth: 1.03
Locus YER110C, active compounds read low
  normalized growth: 1.01
Locus YER111C, strain swi4, active compounds read low
  normalized growth: 1.01
Locus YER155C, strain BEM2 (second series), active compounds read low
  normalized growth: 1.02
Locus YER155C, strain BEM2, active compounds read low
  normalized growth: 1.01
Locus YER167W, strain BCK2, active compounds read low
  normalized growth: 1.01
Locus YFR010W, strain ubp6, active compounds read low
  normalized growth: 1.01
Locus YGL078C, strain dbp3, active compounds read low
  normalized growth: 0.998
Locus YGL086W, strain mad1, active compounds read low
  normalized growth: 0.991
Locus YGL167C, strain pmr1, active compounds read low
  normalized growth: 1.02
Locus YGL173C, strain kem1, active compounds read low
  normalized growth: 1.01
Locus YGL227W, strain vid30, active compounds read low
  normalized growth: 1.02
Locus YGL240W, strain doc1, active compounds read low
  normalized growth: 1.02
Locus YGL248W, strain PDE1, active compounds read low
  normalized growth: 1
Locus YGL253W, strain hxk2, active compounds read low
  normalized growth: 1.02
Locus YGR078C, strain PAC10, active compounds read low
  normalized growth: 1.02
Locus YGR135W, strain pre9, active compounds read low
  normalized growth: 1.01
Locus YGR229C, strain SMI1, active compounds read low
  normalized growth: 1
Locus YGR252W, strain gcn5, active compounds read low
  normalized growth: 0.939
Locus YHR013C, strain ard1, active compounds read low
  normalized growth: 1.22 [resistant] (active)
Locus YHR027C, strain rpn1, active compounds read low
  normalized growth: 1.02
Locus YHR030C, strain SLT2, active compounds read low
  normalized growth: 1.01 and 0.989
Locus YHR079C, strain IRE1 (second series), active compounds read low
  normalized growth: 1.01
Locus YHR079C, strain IRE1, active compounds read low
  normalized growth: 0.965
Locus YHR094C, strain hxt1, active compounds read low
  normalized growth: 1.01
Locus YHR129C, strain ARP1, active compounds read low
  normalized growth: 1.01
Locus YHR142W, strain chs7, active compounds read low
  normalized growth: 1.02
Locus YHR200W, strain rpn10, active compounds read low
  normalized growth: 1.02
Locus YIL066C, strain RNR3, active compounds read low
  normalized growth: 1.01
Locus YIL073C, strain SPO22, active compounds read low
  normalized growth: 1.01
Locus YIL125W, strain kgd1, active compounds read low
  normalized growth: 1.01
Locus YIR030C, strain dcg1, active compounds read low
  normalized growth: 1.02
Locus YJL092W, strain hpr5, active compounds read low
  normalized growth: 1.02
Locus YJL095W, strain BCK1 (second series), active compounds read low
  normalized growth: 1.02
Locus YJL095W, strain BCK1, active compounds read low
  normalized growth: 1.01 and 0.989
Locus YJL115W, strain asf1, active compounds read low
  normalized growth: 1.01
Locus YJL129C, strain trk1, active compounds read low
  normalized growth: 0.994
Locus YJL134W, strain LCB3, active compounds read low
  normalized growth: 1.01
Locus YJL154C, strain vps35, active compounds read low
  normalized growth: 1.02
Locus YJL164C, strain tpk1, active compounds read low
  normalized growth: 1.02
Locus YJL166W, strain qcr8, active compounds read low
  normalized growth: 1.03
Locus YJL168C, strain set2, active compounds read low
  normalized growth: 1
Locus YJL187C, strain SWE1 (second series), active compounds read low
  normalized growth: 1.01
Locus YJL187C, strain SWE1, active compounds read low
  normalized growth: 1.02
Locus YJR043C, strain POL32, active compounds read low
  normalized growth: 1.02
Locus YJR066W, strain TOR1, active compounds read low
  normalized growth: 0.933
